Measurements reported in PubChem BioAssay (Tox21).
Results filed as inconclusive are left out. Where a call stands in place of a potency, no number is given. Calls of active or inactive are those of the source. Unless noted, the call rests on the fitted dose curve; in most records, active means well fitted curve in the direction sought with a large enough effect in the repeat runs; inconclusive means weak or mixed curves; inactive means no such curve, though single readings can be large; an effect the other way counts as inactive or inconclusive.

Experiments:
[1] = qHTS assay to identify small molecule agonists of the androgen receptor (AR) signaling pathway in the presence of an antagonist - cell viability counter screen (AID 1259379); further: nearly all actives have a fitted effect of over 25% in size; further: potency means the concentration at half of the fitted maximal effect
Procedure, shortened: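 MDA-kb2 cells (MMTV-luciferase, AR/GR), 3,000/well, 5 h attachment, then 3.0 µM nilutamide (final) and compounds at 15 concentrations. Viability by CellTiter-Fluor fluorescence after 16 h at 37 °C, 0% CO2, in the reporter wells.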

[2] = qHTS assay to identify small molecule agonists of the estrogen receptor beta (ER-beta) signaling pathway - cell viability counter screen (AID 1259380); further: nearly all actives have a fitted effect of over 30% in size; further: potency means the concentration at half of the fitted maximal effect
Procedure, shortened: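 ER-beta-UAS-bla HEK293T cells in medium with 2% charcoal-stripped FBS, pre-incubated 6 hr, then treated 16 hr at 37C. Cytotoxicity read in the same wells by CellTiter-Glo luminescence after 30 min at room temperature.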

[3] = qHTS assay to identify small molecule antagonists of the estrogen receptor beta (ER-beta) signaling pathway - cell viability counter screen (AID 1259382); further: nearly all actives have a fitted effect of over 55% in size; further: potency means the concentration at half of the fitted maximal effect
Procedure, shortened: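 ER-beta-UAS-bla HEK293T cells in 2% charcoal-stripped FBS medium, treated with compound plus 1 nM 17-beta-estradiol for 16 h at 37C. Viability read by CellTiter-Glo luminescence after 30 min at room temperature in the same wells.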

[4] = target: Estrogen receptor (Homo sapiens) (UniProt P03372); assay: qHTS assay to identify small molecule agonists of the estrogen receptor alpha (ER-alpha) signaling pathway in the presence of an antagonist (AID 1259383; calls by dose curve; further: nearly all actives have a fitted effect of over 15% in size; further: potency means the concentration at half of the fitted maximal effect; on activation: top concentration of the series differs between compounds)
Procedure, shortened: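 VM7Luc4E2 cells express endogenous full-length ER-alpha with an ERE-luciferase reporter and were hormone-deprived for 5 days. Compounds at 15 concentrations were added with 10.0nM ICI-182,780 for 22hr at 37C. Luminescence was read with ONE-Glo.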

[5] = qHTS assay to identify small molecule agonists or antagonists of the thyroid stimulating hormone receptor (TSHR) signaling pathway - wild type cell line counter screen (AID 1259384; calls by dose curve)
Procedure, shortened: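 Wild-type HEK293 cells were plated 18 h at 37 C/5% CO2, pin-dosed with compound plus Ro20-1724 medium, held 30 min at room temperature, then given cAMP-d2 and anti-cAMP-cryptate; fluorescence was read after 1 h. Fifteen concentrations, triplicate.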

[6] = qHTS assay to identify small molecule agonists of the TGF-beta/Smad signaling pathway - cell viability counter screen (AID 1346829); further: nearly all actives have a fitted effect of over 45% in size; further: potency means the concentration at half of the fitted maximal effect
Procedure, shortened: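 CellTiter-Glo luminescence readout; SBE-bla HEK 293T cells, overnight plating, compound 5 hr at 37 C/5% CO2, then bla substrate 2 hr RT, then CellTiter-Glo 30 min RT.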

[7] = Human pregnane X receptor (PXR) small molecule agonists, qHTS cell viability counter screen (AID 1346977); further: nearly all actives have a fitted effect of over 50% in size; further: potency means the concentration at half of the fitted maximal effect
Procedure, shortened: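 PXR-Luc HepG2 cells (2,000/well, 5% charcoal-stripped FBS) preincubated 5 hr, then exposed to compounds 24 hr at 37 C. Viability read in the same wells by CellTiter-Fluor fluorescence, reagent added at 23 hr, 1 hr incubation.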

[8] = target: Thyrotropin receptor (Homo sapiens) (UniProt P16473); assay: qHTS assay to identify small molecule antagonists of the thyroid stimulating hormone receptor (TSHR) signaling pathway (AID 1259385; calls by dose curve; further: nearly all actives have a fitted effect of over 20% in size; further: potency means the concentration at half of the fitted maximal effect)
Procedure, shortened: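 TSHR-HEK293 cells were plated and held 18 h at 37C/5% CO2, then given compound plus Ro20-1724 and stimulated with TSH at 1.5 ng/mL final. After 30 min at room temperature, cAMP was detected with cAMP-d2/anti-cAMP-cryptate (1 h) by fluorescence.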

[9] = qHTS assay to identify small molecule agonists of the estrogen receptor alpha (ER-alpha) signaling pathway in the presence of an antagonist - cell viability counter screen (AID 1259386);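 further: cells exposed to compounds for 22 h at 37 °C before the viability read; nearly all actives have a fitted effect of over 30% in size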; further: potency means the concentration at half of the fitted maximal effect
Procedure, shortened: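 Cell viability in VM7Luc4E2 cells (endogenous full-length ER-alpha) measured by CellTiter-Fluor fluorescence in the same wells as the luciferase screen. Cells pre-cultured 5 days in charcoal-stripped serum, then treated 22 h with compounds at 15 concentrations plus 10.0nM ICI-182,780.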

[10] = target: Progesterone receptor (Homo sapiens) (UniProt P06401); assay: qHTS assay to identify small molecule agonists of the progesterone receptor (PR) signaling pathway (AID 1346784; calls by dose curve; further: nearly all actives have a fitted effect of over 30% in size)
Procedure, shortened: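 PR-UAS-bla HEK 293T cells (beta-lactamase reporter under UAS) in 2% charcoal-stripped FBS, dosed with 23 nL compound after 6 hr, incubated 16hr at 37C. LiveBLAzer B/G FRET substrate added, fluorescence read after 2 hours.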

[11] = qHTS assay to identify small molecule antagonists of the progesterone receptor (PR) signaling pathway - cell viability counter screen (AID 1346798); further: nearly all actives have a fitted effect of over 50% in size; further: potency means the concentration at half of the fitted maximal effect
Procedure, shortened: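 PR-UAS-bla HEK293T cells, 3,000/well in 2% charcoal-stripped FBS medium, dosed with compounds plus R5020 agonist and incubated 16 h at 37C. Viability then measured in the same wells by CellTiter-Glo luminescence after 30 min at RT.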

[12] = qHTS assay to identify small molecule agonists of the progesterone receptor (PR) signaling pathway - cell viability counter screen (AID 1346799; calls by dose curve; further: nearly all actives have a fitted effect of over 45% in size; further: potency means the concentration at half of the fitted maximal effect)
Procedure, shortened: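 Counter screen in the PR-UAS-bla HEK293T wells (2% charcoal-stripped FBS, 16 h compound exposure at 37 C) after the bla read. CellTiter-Glo added, 30 min at room temperature, luminescence read as cell viability.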

[13] = qHTS assay to identify small molecule antagonists of the TGF-beta/Smad signaling pathway - cell viability counter screen (AID 1346824); further: nearly all actives have a fitted effect of over 50% in size; further: potency means the concentration at half of the fitted maximal effect
Procedure, shortened: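 SBE-bla HEK 293T cells were plated overnight at 37 C, then given compounds in DMSO plus TGF-beta1 (added as 0.25 ng/mL solution) for 5 hr. After the bla read, CellTiter-Glo was added to the same wells and luminescence read after 30 min at room temperature.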

[14] = target: Thyrotropin-releasing hormone receptor (Homo sapiens) (UniProt P34981); assay: qHTS assay to identify small molecule antagonists of the thyrotropin-releasing hormone receptor (TRHR) signaling pathway (AID 1346877; active means well fitted inhibition curve with a large enough effect in the repeat runs, not every such curve was filed as active; further: potency means the concentration at half of the fitted maximal effect)
Procedure, shortened: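 TRHR-expressing HEK293 cells loaded with calcium dye for 2 h at 37 C; compounds pre-incubated 5 min at room temperature before TRH challenge at 1 nM final. Intracellular calcium fluorescence read kinetically for 3 min; 15 concentrations in triplicate.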

[15] = target: Thyrotropin-releasing hormone receptor (Homo sapiens) (UniProt P34981); assay: qHTS assay to identify small molecule agonists of the thyrotropin-releasing hormone receptor (TRHR) signaling pathway (AID 1346891; calls by dose curve; further: potency means the concentration at half of the fitted maximal effect; on activation: series mostly up to about 58 µM)
Procedure, shortened: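 HEK293 cells expressing TRHR plated 18 h at 37 C/5% CO2, calcium dye-loaded 2 h at 37 C, then compound added (agonist mode); kinetic calcium fluorescence read 3 min at 1 s intervals; 15 concentrations in triplicate.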

[16] = target: Androgen receptor (Homo sapiens) (UniProt P10275); assay: qHTS assay to identify small molecule agonists of the androgen receptor (AR) signaling pathway in the presence of an antagonist (AID 1259381; calls by dose curve; further: nearly all actives have a fitted effect of over 15% in size)
Procedure, shortened: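 MDA-kb2 cells carrying MMTV-luciferase (AR/GR responsive), 3,000 cells/well, co-treated with 3.0 uM nilutamide final. Compounds at 15 concentrations, 16 hr at 37C without CO2. Luciferase luminescence read after 30 min with ONE-Glo.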

[17] = target: Progesterone receptor (Homo sapiens) (UniProt P06401); assay: qHTS assay to identify small molecule antagonists of the progesterone receptor (PR) signaling pathway (AID 1346795; active means well fitted inhibition curve with a large enough effect in the signal ratio in the repeat runs, not every such curve was filed as active; the % refers to the signal ratio; further: potency means the concentration at half of the fitted maximal effect)
Procedure, shortened: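 PR-UAS-bla HEK293T cells with beta-lactamase reporter under UAS control, in 2% charcoal-stripped FBS, treated with compounds plus 1 nM promegestone (R5020, final) for 16 hr at 37C. Read-out: FRET beta-lactamase substrate fluorescence after 2 hr at room temperature.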

[18] = qHTS assay to identify small molecule agonists of the TGF-beta/Smad signaling pathway (AID 1346859; active means well fitted activation curve with a large enough effect in the signal ratio in the repeat runs, not every such curve was filed as active; the % refers to the signal ratio; further: series mostly up to about 77 µM)
Procedure, shortened: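 SBE-bla HEK293T cells plated overnight, then compound exposure for 5 h at 37 C. Beta-lactamase reporter read with LiveBLAzer B/G FRET substrate after 2 h at room temperature, fluorescence at 405 nm excitation, 460/530 nm emission.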

Chain of Androgen receptor (Homo sapiens) (P10275 whole entry, looked up): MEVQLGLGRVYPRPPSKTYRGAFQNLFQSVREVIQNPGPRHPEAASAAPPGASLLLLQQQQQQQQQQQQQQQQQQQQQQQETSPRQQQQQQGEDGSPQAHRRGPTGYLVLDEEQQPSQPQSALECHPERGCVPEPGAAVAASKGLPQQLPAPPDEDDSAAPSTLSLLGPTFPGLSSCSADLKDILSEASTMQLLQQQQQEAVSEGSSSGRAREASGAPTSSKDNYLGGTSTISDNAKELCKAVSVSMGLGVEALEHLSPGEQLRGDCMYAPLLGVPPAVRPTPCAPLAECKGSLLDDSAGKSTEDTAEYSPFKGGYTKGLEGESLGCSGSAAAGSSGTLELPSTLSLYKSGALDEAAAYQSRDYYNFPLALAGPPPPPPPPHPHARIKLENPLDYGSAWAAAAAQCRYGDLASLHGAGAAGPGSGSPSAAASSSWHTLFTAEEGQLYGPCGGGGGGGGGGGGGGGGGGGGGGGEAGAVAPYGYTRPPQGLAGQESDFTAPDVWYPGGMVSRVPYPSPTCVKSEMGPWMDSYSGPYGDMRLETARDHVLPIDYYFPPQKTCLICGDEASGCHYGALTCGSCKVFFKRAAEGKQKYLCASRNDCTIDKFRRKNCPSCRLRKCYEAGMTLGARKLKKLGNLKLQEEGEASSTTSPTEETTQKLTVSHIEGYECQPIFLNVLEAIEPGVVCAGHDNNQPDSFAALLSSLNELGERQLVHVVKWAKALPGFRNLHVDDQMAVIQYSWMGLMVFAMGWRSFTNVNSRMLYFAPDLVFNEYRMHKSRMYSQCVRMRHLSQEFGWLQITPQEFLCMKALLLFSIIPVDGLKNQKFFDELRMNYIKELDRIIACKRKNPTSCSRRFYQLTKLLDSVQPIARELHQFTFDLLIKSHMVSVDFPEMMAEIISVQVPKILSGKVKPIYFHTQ
Chain of Thyrotropin receptor (Homo sapiens) (P16473 whole entry, looked up): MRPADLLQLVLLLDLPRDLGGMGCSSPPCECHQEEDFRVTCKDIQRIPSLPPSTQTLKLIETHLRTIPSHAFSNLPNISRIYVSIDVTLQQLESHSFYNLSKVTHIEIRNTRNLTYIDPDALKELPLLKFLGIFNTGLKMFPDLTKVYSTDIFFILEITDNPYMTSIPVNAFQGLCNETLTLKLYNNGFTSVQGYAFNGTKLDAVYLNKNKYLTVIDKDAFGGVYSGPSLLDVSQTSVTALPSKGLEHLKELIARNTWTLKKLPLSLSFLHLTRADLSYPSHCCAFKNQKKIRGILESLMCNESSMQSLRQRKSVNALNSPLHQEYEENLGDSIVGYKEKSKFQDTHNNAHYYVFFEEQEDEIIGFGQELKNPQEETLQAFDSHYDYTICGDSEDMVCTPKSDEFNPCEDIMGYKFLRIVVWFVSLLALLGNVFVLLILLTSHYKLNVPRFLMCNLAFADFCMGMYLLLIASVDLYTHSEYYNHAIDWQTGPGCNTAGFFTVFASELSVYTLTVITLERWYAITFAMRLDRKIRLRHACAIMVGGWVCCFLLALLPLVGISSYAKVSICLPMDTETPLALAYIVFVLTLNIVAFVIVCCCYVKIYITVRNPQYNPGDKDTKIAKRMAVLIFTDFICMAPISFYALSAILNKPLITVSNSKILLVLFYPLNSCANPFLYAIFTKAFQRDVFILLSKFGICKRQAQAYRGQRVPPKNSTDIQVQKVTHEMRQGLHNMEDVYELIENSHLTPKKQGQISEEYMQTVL
Chain of Estrogen receptor (Homo sapiens) (P03372 whole entry, looked up): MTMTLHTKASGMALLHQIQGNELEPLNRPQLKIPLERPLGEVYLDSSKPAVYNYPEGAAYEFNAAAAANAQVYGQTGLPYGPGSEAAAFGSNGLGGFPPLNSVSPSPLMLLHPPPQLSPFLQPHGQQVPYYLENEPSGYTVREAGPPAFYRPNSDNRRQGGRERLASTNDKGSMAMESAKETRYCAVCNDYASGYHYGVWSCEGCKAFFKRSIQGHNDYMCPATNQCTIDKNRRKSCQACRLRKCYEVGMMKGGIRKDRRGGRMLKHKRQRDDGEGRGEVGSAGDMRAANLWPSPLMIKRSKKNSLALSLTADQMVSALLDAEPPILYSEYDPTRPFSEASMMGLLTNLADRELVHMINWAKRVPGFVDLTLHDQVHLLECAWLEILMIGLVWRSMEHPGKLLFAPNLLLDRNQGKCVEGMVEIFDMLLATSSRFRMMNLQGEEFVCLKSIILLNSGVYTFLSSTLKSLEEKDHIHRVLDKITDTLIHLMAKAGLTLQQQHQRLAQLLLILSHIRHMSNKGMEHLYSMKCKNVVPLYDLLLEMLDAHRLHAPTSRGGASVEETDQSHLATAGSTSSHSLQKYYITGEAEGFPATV
Chain of Thyrotropin-releasing hormone receptor (Homo sapiens) (P34981 whole entry, looked up): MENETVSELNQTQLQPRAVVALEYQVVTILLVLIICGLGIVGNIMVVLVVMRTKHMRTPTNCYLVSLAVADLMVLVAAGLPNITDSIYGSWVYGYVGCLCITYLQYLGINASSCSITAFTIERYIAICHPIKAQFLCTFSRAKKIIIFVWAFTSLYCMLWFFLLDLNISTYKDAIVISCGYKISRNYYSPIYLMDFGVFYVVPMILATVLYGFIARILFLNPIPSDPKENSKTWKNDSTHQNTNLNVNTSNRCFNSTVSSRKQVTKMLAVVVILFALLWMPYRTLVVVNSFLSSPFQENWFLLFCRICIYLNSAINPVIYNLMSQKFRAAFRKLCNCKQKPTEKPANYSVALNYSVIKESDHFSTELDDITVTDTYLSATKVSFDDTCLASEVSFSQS
Chain of Progesterone receptor (Homo sapiens) (P06401 whole entry, looked up): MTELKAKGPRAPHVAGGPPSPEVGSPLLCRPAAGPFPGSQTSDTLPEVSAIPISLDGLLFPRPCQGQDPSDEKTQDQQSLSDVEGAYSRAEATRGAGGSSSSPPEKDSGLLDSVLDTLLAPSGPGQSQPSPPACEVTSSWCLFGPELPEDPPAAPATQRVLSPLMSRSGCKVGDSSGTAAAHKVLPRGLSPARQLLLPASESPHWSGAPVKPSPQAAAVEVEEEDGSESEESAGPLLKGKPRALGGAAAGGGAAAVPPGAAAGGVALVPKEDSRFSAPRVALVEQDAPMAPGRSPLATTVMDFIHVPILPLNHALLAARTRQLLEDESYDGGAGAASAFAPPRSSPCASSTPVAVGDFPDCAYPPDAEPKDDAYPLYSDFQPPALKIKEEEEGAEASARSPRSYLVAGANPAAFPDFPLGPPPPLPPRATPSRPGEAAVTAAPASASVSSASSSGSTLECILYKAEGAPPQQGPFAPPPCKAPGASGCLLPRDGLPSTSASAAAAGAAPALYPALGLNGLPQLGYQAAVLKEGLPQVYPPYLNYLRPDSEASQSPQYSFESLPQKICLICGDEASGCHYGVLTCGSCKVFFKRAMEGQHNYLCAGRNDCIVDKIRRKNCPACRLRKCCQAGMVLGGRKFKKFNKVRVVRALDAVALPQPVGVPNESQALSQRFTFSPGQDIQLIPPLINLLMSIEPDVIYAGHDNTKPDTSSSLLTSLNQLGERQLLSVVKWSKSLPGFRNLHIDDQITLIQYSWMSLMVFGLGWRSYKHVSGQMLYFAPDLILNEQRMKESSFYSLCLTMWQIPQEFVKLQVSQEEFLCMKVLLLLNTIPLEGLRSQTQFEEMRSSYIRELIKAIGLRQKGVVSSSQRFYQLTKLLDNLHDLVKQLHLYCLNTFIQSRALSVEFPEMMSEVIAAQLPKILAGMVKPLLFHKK

Compound | Potency [1] | Potency [2] | Potency [3] | Potency [4] | outcome [5] | Potency [6] | Potency [7] | Potency [8] | Potency [9] | Potency [10] | Potency [11] | Potency [12] | Potency [13] | Potency [14] | Potency [15] | Potency [16] | Potency [17] | outcome [18]
CCCN(CCC)c1c([N+](=O)[O-])cc(S(N)(=O)=O)cc1[N+](=O)[O-] | 51.8 µM (active) | 23.1 µM (active) | 54.9 µM (active) | 65.2 µM (active) | inactive | 58.6 µM (active) | 50.1 µM (active) | – | – | – | – | – | – | – | – | – | – | –
Clc1ccc(-c2ccc(Cl)c(Cl)c2Cl)c(Cl)c1Cl | inactive | 58.2 µM (active) | inactive | inactive | inactive | inactive | inactive | 58.2 µM (active) | inactive | inactive | 23.2 µM (active) | 41.2 µM (active) | inactive | inactive | inactive | – | – | –
CCCCCCCCCC[N+](C)(C)CCCCCCCCCC | 54.5 µM (active) | 15.4 µM (active) | 17.2 µM (active) | inactive | inactive | 38.9 µM (active) | 27.3 µM (active) | – | 68.6 µM (active) | – | 19.3 µM (active) | 8.63 µM (active) | 43.6 µM (active) | – | inactive | – | – | –
CC(C)C(=O)Cl | inactive | inactive | inactive | – | inactive | inactive | inactive | inactive | inactive | inactive | inactive | inactive | inactive | inactive | inactive | inactive | inactive | inactive
O=C1c2ccccc2C(=O)C1C(=O)C(c1ccccc1)c1ccc(Cl)cc1 (stereo unspecified) | 27.3 µM (active) | 24.3 µM (active) | – | inactive | inactive | – | 21.7 µM (active) | – | – | – | inactive | – | – | – | – | inactive | – | inactive
O=[N+]([O-])c1cc(C(F)(F)F)c(Cl)c([N+](=O)[O-])c1Cl | 27.3 µM (active) | 27.3 µM (active) | 30.6 µM (active) | inactive | inactive | 49 µM (active) | 27.3 µM (active) | 61.1 µM (active) | 54.5 µM (active) | – | 54.5 µM (active) | – | 49 µM (active) | inactive | inactive | – | – | –
C=CC(=O)OCC(COC(=O)C=C)(COC(=O)C=C)COC(=O)C=C | 12.2 µM (active) | 7.7 µM (active) | 9.69 µM (active) | inactive | – | 49 µM (active) | 12.2 µM (active) | – | 13.7 µM (active) | – | 17.2 µM (active) | 19.3 µM (active) | – | inactive | inactive | inactive | – | –
S=C(SSC(=S)N1CCCCC1)N1CCCCC1 | inactive | 0.188 µM (active) | – | – | inactive | inactive | – | inactive | – | inactive | 0.531 µM (active) | – | inactive | – | – | – | – | inactive
C=CCOC(N)=O | inactive | inactive | inactive | – | inactive | inactive | inactive | inactive | inactive | inactive | inactive | inactive | inactive | inactive | inactive | – | inactive | inactive
CC(=O)c1cc(C(C)(C)C)cc2c1CCC2(C)C | inactive | inactive | inactive | inactive | – | inactive | inactive | – | inactive | inactive | inactive | inactive | inactive | inactive | inactive | – | – | inactive
C[C@@H]1CC[C@@]2(OC1)O[C@H]1[C@@H](O)[C@H]3[C@@H]4CC[C@H]5C[C@@H](O[C@@H]6O[C@H](CO)[C@H](O[C@@H]7O[C@H](CO)[C@@H](O)[C@H](O[C@@H]8OC[C@@H](O)[C@H](O)[C@H]8O)[C@H]7O[C@@H]7O[C@H](CO)[C@@H](O)[C@H](O[C@@H]8O[C@H](CO)[C@@H](O)[C@H](O)[C@H]8O)[C@H]7O)[C@H](O)[C@H]6O)[C@H](O)C[C@]5(C)[C@H]4CC[C@]3(C)[C@H]1[C@@H]2C | 57.8 µM (active) | – | 10.3 µM (active) | inactive | inactive | 20.7 µM (active) | 10.3 µM (active) | 4.59 µM (active) | – | – | 16.3 µM (active) | 14.5 µM (active) | 23.2 µM (active) | 0.804 µM (active) | 0.655 µM (active) | inactive | – | –
CCCCCCCCCCCCBr | inactive | 43.3 µM (active) | – | inactive | inactive | inactive | inactive | inactive | inactive | inactive | – | – | inactive | inactive | inactive | – | – | inactive
Cc1cc(SCc2sc(-c3ccc(C(F)(F)F)c(F)c3)nc2C)ccc1OCC(=O)O | inactive | 15.4 µM (active) | 13.7 µM (active) | inactive | – | inactive | – | – | inactive | inactive | 19.3 µM (active) | 8.63 µM (active) | inactive | inactive | inactive | – | 17.2 µM (active) | –
N#C/C=C/C#N | inactive | inactive | – | – | – | inactive | inactive | inactive | inactive | inactive | inactive | inactive | inactive | inactive | inactive | – | 45.3 µM (active) | inactive
